# Data taken from PubChem BioAssay AID1345082 (National Center for Advancing Translational Sciences (NCATS), 2018).
# Several values for one entry are separate records, joined by “and”; a condition that tells them apart may be missing. Equal entries are not always repeated. Screen size: about 94,000 compounds; about 4,000 (4.3%) were called active. Roughly 29% stayed inconclusive and do not appear here. Calls follow the shape of the dose curve; as a rule, active = well fitted inhibition curve with a large enough effect; inconclusive = small, poorly fitted or top-dose-only effect; inactive = no such curve, though single readings can be large or run the other way. What follows is part of a selection rich in actives, with near analogues and random picks from the rest.
# Assay: Cytotoxic Profiling in NIH 3T3 Cell Line of Diverse Libraries Using Quantitative High-Throughput Screening; also: nearly all actives have a fitted effect of over 55% in size
# Conditions: NIH 3T3 viability, CellTiter-Glo ATP luminescence, 48-72 h; series mostly up to 96.7 µM; activity change, negative = cytotoxicity: at the top concentration
# Outline: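 Viability of NIH 3T3 cells after 48 or 72 hr compound treatment at 37 °C was assessed by CellTiter-Glo, with luminescence imaged following a 10 min room-temperature step.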
# % is scaled to controls: 0 for no effect and ±100 for the full control effect; potency is read from the fitted curve at half-maximal effect.
Structure (SMILES),Potency,"activity change, negative = cytotoxicity",outcome
O=C(c1cn2cc(Cl)ccc2n1)N1CCc2nc(-c3ccccc3)[nH]c2C1,,-40.3% (inactive),
Cc1cccc(-c2cccc(CN3CCC(NC(=O)Nc4ccccc4)CC3)c2)c1,12.6 µM (active),,
CC(=O)N1CCN(C(=O)c2cc(-c3cccc(F)c3)nc3c2cnn3C)CC1,,-25.5% (inactive),
O=C(c1cccc(F)c1)N1CCCC(CN2CCOCC2)CC1 (configuration not stated),,-1.83% (inactive),
COc1ccc(-c2nc3ccncc3[nH]2)cc1,10 µM (active) and 17.8 µM (active),,
Cc1ccc(OCc2nc(C3CCN(C(=O)c4noc(C)c4CN4CCCCC4)CC3)no2)cc1,31.6 µM (active),,
CC(C)CNC(=O)c1nnn2c1COC(c1ccc(Br)cc1)C2 (configuration not stated),,-19.1% (inactive),
O=C(NCc1nc(-c2cccc(F)c2)c(-c2ccccn2)[nH]1)[C@@H]1CCCN1,,-3.54% (inactive),
COc1ccc(C(=O)N2CCCC2C(=O)N2CCCC2c2nc3ccncc3[nH]2)cc1 (configuration not stated),,-3.18% (inactive),
CC1=C[C@@H](CN2CCC(O)CC2)[C@H](C(C)C)C[C@H]1Cc1nnc(-c2ccccc2F)o1,112 µM (active),,
COCCNC(=O)c1ccc2nnc(-c3cccc(C(F)(F)F)c3)n2c1,,-16.9% (inactive),
CC[C@H]1CN(S(C)(=O)=O)CC[C@H]1CC(=O)NCc1ccco1,,,inactive [at 174 µM]
COc1ccc(-c2cc(N3CCN(C(=O)c4ccncc4)CC3)n[nH]2)cc1,,-17.1% (inactive),
Cc1ccc(-n2cccn2)c(CN2CCC(CNS(C)(=O)=O)C2)c1 (configuration not stated),,-9.15% (inactive),
COc1ccc2[nH]cc(CCNC(=O)CC3=C4CCCCC4N(C)C3=O)c2c1 (configuration not stated),,-14.7% (inactive),
COc1ccc(-c2cc(-c3cccc4[nH]ncc34)cn3cncc23)cn1,14.1 µM (active),,
Cn1cc(CN2CCOC[C@H]2c2ncc(-c3cccc(F)c3)[nH]2)c2ccccc21,39.8 µM (active),,
COc1cccc(CCC(=O)N2C[C@@H](Oc3ccccc3)C[C@@H]2C(=O)N2CCOCC2)c1,,-15.4% (inactive),
Cc1noc([C@H]2CCN(Cc3ccccc3F)C[C@H]2NC(=O)C2CC2)n1,,-6.62% (inactive),
Cc1noc(CC2CCOC3(CCN(C(=O)c4ccc(C#N)cc4)CC3)C2)n1 (configuration not stated),,-17.6% (inactive),
CC1=C[C@@H](CC#N)[C@H](C(C)C)C[C@H]1CC(=O)N1CCN(C)CC1,,-19.7% [at 174 µM] (inactive),
Cc1ccccc1CNC(=O)CN1C(=O)C2(CCNCC2)Nc2ccccc21,,,inactive
COCCCNC(=O)c1ccc2oc(-c3ccc(OC)nc3)nc2c1,,-22% [at 138 µM] (inactive),
O=C1NC2(Cc3ccccc31)CN([S+](=O)([O-])c1cccc(C(F)(F)F)c1)C2,,-11.6% (inactive),
CC1CCC2(CC1)OCC(C(=O)NCc1ccc3c(c1)OCO3)N2C(=O)c1ccccc1F (configuration not stated),20 µM (active),,

Structure (SMILES),Potency,"activity change, negative = cytotoxicity",outcome
Cc1ccncc1C(=O)N1CCC2(CC1)CC(c1ccccc1)C(=O)N2C (configuration not stated),,-21.3% (inactive),
COCCOc1ccc(-c2noc([C@@H]3CCCN3Cc3cccnc3)n2)cn1,,-21.8% [at 138 µM] (inactive),
O=c1cc(N2CCOCC2)oc2c(NCc3ccncc3)nccc12,44.7 µM (active),,
CCCCC(=O)N1CCC(OC2CCN(S(C)(=O)=O)CC2)CC1,,-18.1% (inactive),
COCCCNC(=O)N1CCC(Cc2noc(-c3ccncc3)n2)C1 (configuration not stated),,,inactive
Cc1cccc(C(=O)N[C@@H]2CN(c3ncccn3)C[C@H]2CO)n1,,-7.33% (inactive),
O=C(CN1CCC2(CC1)NC(=O)CC2C(=O)O)NCCc1ccc(F)cc1 (configuration not stated),,-10.7% (inactive),
COc1cccc(NC(=O)Cn2c(=O)n(-c3ccc(F)cc3)c(=O)c3c2cc(C)n3C)c1,,-15.1% (inactive),
COc1ccc(F)cc1S(=O)(=O)N1[C@@H]2CC[C@H]1CC(NC(=O)c1ccc(F)cc1)C2 (some centres not stated),,-23.8% (inactive),
COCc1nc(CCNC(=O)Cc2c(C)noc2C)no1,,-2.43% (inactive),
Cc1nn(CCC#N)c(C)c1[C@@H]1C=C[C@@H](NS(=O)(=O)c2ccccc2)C1,25.1 µM (active),,
Cc1ccc(CCN2C[C@]34C=C[C@H](O3)C(C(=O)N(C)Cc3nccn3C)C4C2=O)cc1 (some centres not stated),,1.63% (inactive),
CC1(C)[C@H](Cc2cc(CC3CCCCC3)on2)C[C@@H]1NC1CCOCC1,31.6 µM (active),,
CCOC(=O)C1CCCN(C(=O)c2ccc3oc(-c4ccccn4)nc3c2)C1 (configuration not stated),,-25.6% (inactive),
COc1ccccc1C(=O)N1CCCN(c2ccc3nnc(C)n3n2)CC1,,0.238% (inactive),
CCc1cccc(NC(=O)CN2C(=O)NC(c3ccc(Cl)cc3)C3=C2COC3=O)c1 (configuration not stated),25.1 µM (active),,
COC(=O)[C@@H]1Cc2ncn(Cc3ccc(OC)cc3)c2CN1S(C)(=O)=O,,-23.8% [at 174 µM] (inactive),
O=C(NCc1cccc(C(F)(F)F)c1)c1nn(CCOc2ccccc2)c2c1CNCC2,15.8 µM (active),,
O=S(=O)(NCC1CNCCOC1)c1ccc(F)c(F)c1F (configuration not stated),,2.03% (inactive),
Cc1cc(C)cc(C(=O)NC2CCN(c3cnn(C)c(=O)c3)CC2)c1,39.8 µM (active),,
COCC(=O)N[C@@H]1CN(Cc2ccc(F)c(OC)c2)C[C@H]1CO,,-13.2% (inactive),
CCn1ncc(N2CCCC(CC(=O)NCc3cccnc3)C2)cc1=O (configuration not stated),,4.64% (inactive),
COc1cccc(CNC(=O)c2cc(-c3ccc(Cl)nc3)nc3c2cnn3C)c1,,,inactive
Cc1ccccc1CNC[C@H]1O[C@@H]2C[C@@H](CC(=O)NC(C)C)O[C@@H]2[C@@H]1O,,0.345% [at 174 µM] (inactive),
COc1ccccc1N1CCN(C(=O)CCc2conc2-c2ccccc2F)CC1,,-8.02% (inactive),

Structure (SMILES),Potency,"activity change, negative = cytotoxicity",outcome
O=C(Cc1cccc(F)c1)Nc1cnc(-c2cccnc2)nc1,,-21.8% (inactive),
CCn1ncnc1CN1CCC2(CC1)CC(C(=O)O)N(C(C)=O)C2 (configuration not stated),,-11% (inactive),
COC1CN(C2CCN(C(=O)C3CCC3)CC2)C12CCOCC2 (configuration not stated),,-14.8% (inactive),
COc1ccc2nc3n(c2c1)[C@@H](CNC1CCCCC1)COC3,39.8 µM (active),,
CS(=O)(=O)c1cnc(NCCN2CCOCC2)nc1C1CCCNC1 (configuration not stated),,-2.38% (inactive),
COc1ccc(C(=O)N2CCN(C(=O)Nc3cccc(OC)c3)C[C@@H]2C(=O)N[C@H]2CCCNC2=O)cc1,,4.28% (inactive),
O=C1CCCN1CCCN1C(=O)[C@@H]2C[C@@H](O)CN2C2(CN(C3CCOCC3)C2)C1=O,,-0.373% [at 174 µM] (inactive),
O=C(Nc1cccc(F)c1)c1cc2n(n1)CC(c1ccc(Cl)cc1)OC2 (configuration not stated),,-29.5% (inactive),
CN1CCNc2nc(CNc3cccc(F)c3)n(Cc3ccccc3)c2C1=O,,-38.3% [at 138 µM] (inactive),
Cc1ccc(C(=O)N2C[C@@H](CO)[C@H](c3ccncc3)C2)c(C)c1,,-15% (inactive),
O=C(NCc1ccc(F)c(F)c1)c1ccc2nnc(-c3cccnc3)n2c1,,-18.6% (inactive),
CCCN1C(=O)Cc2ccccc2C1C(=O)NCc1cccc(OC)c1OC (configuration not stated),,3.13% (inactive),
Cc1ccc(NC(=O)[C@@H]2CNC[C@H](C(=O)NCc3ccccn3)C2)cn1,,-2.8% (inactive),
Cc1n[nH]c(C)c1CCC(=O)N1CCCC(c2ccc(C(=O)O)cc2)C1 (configuration not stated),,-7.96% (inactive),
Cc1cc(C(=O)N2CCC(N3C(=O)C(O)C34CCCCC4)CC2)nn1C (configuration not stated),,-3.23% (inactive),
CCOc1cc(C)c(CN2C[C@@H](CN(C)C)C[C@H](CO)C2)cc1C(C)C,31.6 µM (active),,
Cc1cc(=O)n(CC(=O)NCCc2ccc(Cl)cc2)c(N2CCc3ccccc3C2)n1,25.1 µM (active),,
COCCN1C(=O)CS(=O)(=O)C12CCN(C(=O)c1ccc(OC)cc1)CC2,,,inactive
Cc1cccc(S(=O)(=O)N2CCC(n3cnnc3C(C)C)CC2)c1,,-17.6% (inactive),
COc1ccc(-n2nc(C)c([C@H]3C=C[C@@H](OC(=O)Nc4cccc(F)c4)C3)c2C)cc1,28.2 µM (active),,
COc1ccc(C(=O)N2CCC(CCn3c(C)cnc3C3CC3)CC2)cc1,,-23.3% (inactive),
COCCN1CCN(C(=O)[C@@H]2Cc3cn(C)c4cccc(c34)[C@H](CC(C)C)N2)CC1,,-2.5% [at 174 µM] (inactive),
COc1cccc([S+](=O)([O-])N2CCC3(C2)N=C(c2ccncc2)C(=O)N3)c1 (configuration not stated),,-25.3% (inactive),
O=C(Cc1cccc(Cl)c1)N1CCCN(c2ccc3nnc(C4CC4)n3n2)CC1,,-5.27% (inactive),
COc1ncccc1-c1cc(-c2cn[nH]c2)c2cncn2c1,70.8 µM (active),,

Structure (SMILES),Potency,"activity change, negative = cytotoxicity",outcome
COc1ccccc1Nc1ccnc(N2CCC(N[S+](=O)([O-])c3cccs3)CC2)n1,31.6 µM (active),,
COc1cccc([S+](=O)([O-])N2CCC3(CC2)C(=O)NN=C3c2ccncc2)c1,,-38.1% (inactive),
CC1=C[C@@H](CN(CC2CC2)CC2CC2)[C@H](C(C)C)C[C@H]1Cc1nc2c(C)cccc2[nH]1,79.4 µM (active),,
COCC(=O)N(C1CCOCC1)C1CCN(S(=O)(=O)c2ccccc2)CC1,,-10.5% (inactive),
O=C1NCc2ccccc2CC12CCN(Cc1ccc(O)cc1)CC2,,,inactive
C=CCN(C)C(=O)[C@@H](C)C1CC[C@@]2(C)Cc3sc(Nc4c(Cl)cccc4Cl)nc3[C@@H](C)[C@@H]2[C@H]1O (some centres not stated),44.7 µM (active),,
CC(C)(CC(=O)O)CC(=O)N[C@H]1CO[C@H]2[C@@H]1OC[C@@H]2n1nnnc1-c1ccccc1,,,inactive [at 138 µM]
Cc1nc(C)c(C(=O)N2CCN(C(=O)N(C)C)[C@@H]3CS(=O)(=O)C[C@@H]32)s1,,-15.2% (inactive),
CCn1cc(S(=O)(=O)N2CC[C@@H]3C(=O)NCCCCCCN(Cc4ccncc4)[C@@H]3C2)cn1,,-21.9% (inactive),
CN1Cc2c(cc(N3CCOCC3)nc2-c2cccc(F)c2)C1=O,8.91 µM (active),,
Cn1nc(C2CCN(C(=O)c3cccc(Cl)c3)CC2)[nH]c1=O,,-6.82% [at 138 µM] (inactive),
CCOc1ccccc1C1NC(=O)N(CC(=O)Nc2ccc(C)c(C)c2)C2=C1C(=O)OC2 (configuration not stated),,-18.4% (inactive),
CCOc1ncccc1CNC(=O)c1cc(S(N)(=O)=O)ccc1F,,-29.4% (inactive),
CCOCCN1C(=O)COC[C@@H]1[C@H](O)c1ccc(NC(=O)c2cnccn2)cc1,,-12.3% [at 138 µM] (inactive),
COc1ccc(Cn2c(=O)c(C(=O)N3CCN(C(=O)Nc4ccccc4)CC3)nc3cccnc32)cc1,,-14% (inactive),
Cc1ccc(-c2nnc3ccc(-c4ccoc4)nn23)nc1,100 µM (active),,
COc1ccc(C(=O)N2C[C@@H](CO)[C@H](c3ccncc3)C2)cc1F,,,inactive
O=C(c1cccnc1)N1CCN(c2cc(-c3ccccc3)[nH]n2)CC1,,-25.7% (inactive),
CN1C(=O)CC[C@]2(C(=O)NCC3CCCCC3)CCCC[C@@H]12,,-6.67% (inactive),
Cc1ccc(-n2nc3n(c2=O)CCN(C(=O)C(C)(C)C)C3)cc1,50.1 µM (active),,
COCCN1CCC2(CCC1=O)CCN(C(=O)Nc1cc(Cl)ccc1C)CC2,,-17.5% (inactive),
Cc1cccc(C(=O)N2CCC(Oc3ccc(-c4noc(C(C)C)n4)cc3)C2)c1 (configuration not stated),,-31.8% (inactive),
